Data taken from PubChem BioAssay (NCATS).
Inconclusive results are not listed. Entries that show only a call come without a potency. The source made the active and inactive calls. Unless noted, calls come from the whole dose curve; as a rule, active = well fitted curve in the direction sought with a large enough effect; inconclusive = small, poorly fitted or top-dose-only effect, or another doubt; inactive = no such curve, though single readings can be large; an effect the other way counts as inactive or inconclusive.

Experiments:
[1] = target: Ferritin light chain (Equus caballus) (UniProt P02791); assay: qHTS Validation Assay for Identification of Novel General Anesthetics (AID 2323); note: series mostly up to about 77 µM
Sequence of Ferritin light chain (Equus caballus) (P02791 2-175 limits assumed): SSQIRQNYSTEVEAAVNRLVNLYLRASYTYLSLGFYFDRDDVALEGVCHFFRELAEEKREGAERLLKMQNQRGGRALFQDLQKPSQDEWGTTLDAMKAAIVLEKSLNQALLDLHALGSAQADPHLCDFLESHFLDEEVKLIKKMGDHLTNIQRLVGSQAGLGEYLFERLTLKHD
How it was run: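 10 uM horse-spleen apoferritin + 1-AMA (50% saturated, PBS); cpd pin-transferred, 10 min RT. Ex 380/Em 535 nm endpoint. Activity normalized between free 1-AMA and 1-AMA/apoferritin; 4-parameter Hill fit of concentration-response.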

[2] = target: ATP-dependent DNA helicase Q1 (Homo sapiens) (UniProt P46063); assay: qHTS Validation Assay for Inhibitors of RecQ-Like Dna Helicase 1 (RECQ1) (AID 2353)
Sequence of ATP-dependent DNA helicase Q1 (Homo sapiens) (P46063 whole entry, looked up): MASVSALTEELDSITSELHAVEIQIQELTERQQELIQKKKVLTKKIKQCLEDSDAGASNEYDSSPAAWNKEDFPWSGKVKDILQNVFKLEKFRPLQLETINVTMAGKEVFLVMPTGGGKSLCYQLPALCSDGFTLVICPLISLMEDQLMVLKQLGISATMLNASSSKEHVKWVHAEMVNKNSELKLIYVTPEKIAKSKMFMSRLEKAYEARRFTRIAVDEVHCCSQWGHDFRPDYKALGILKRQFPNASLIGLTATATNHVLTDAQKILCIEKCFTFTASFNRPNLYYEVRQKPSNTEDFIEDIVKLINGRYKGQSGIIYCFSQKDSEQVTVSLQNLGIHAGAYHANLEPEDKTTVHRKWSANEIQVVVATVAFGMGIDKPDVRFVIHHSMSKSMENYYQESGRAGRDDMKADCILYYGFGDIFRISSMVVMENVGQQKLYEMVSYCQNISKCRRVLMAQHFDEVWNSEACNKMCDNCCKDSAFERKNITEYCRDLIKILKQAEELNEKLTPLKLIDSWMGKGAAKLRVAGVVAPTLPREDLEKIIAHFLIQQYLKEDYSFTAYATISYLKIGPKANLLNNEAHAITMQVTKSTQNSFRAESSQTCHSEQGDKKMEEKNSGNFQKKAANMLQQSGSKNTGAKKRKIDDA
How it was run: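 RECQ1T1 50 nM; forked duplex (20 bp + 30-nt ss tails) 200 nM, ATP 2 mM final; pH 8.0, 2 mM MgCl2, 2.5 ug/ml poly(dI-dC); 15 min compound preincubation; discontinuous kinetic read over 2 h at RT.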

[3] = Cytometric Cell-Based qHTS for Inhibitors of the mTORC1 Signaling Pathway in MEF (Tsc2-/-, p53-/-) Cells (AID 2660);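 note: Tsc2 and p53 null MEFs carrying empty vector with compound for 24 h; percent of cells above a phospho-rpS6 to PI ratio cutoff in each well; series mostly up to about 38 µM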
How it was run: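 Cells are plated, treated with compound for 24 hrs at 37 degree Celsius, then fixed, blocked and immunostained for phospho-rpS6 Ser235/236. Propidium iodide counterstain follows. Per-well % positive cells is derived from the PI-normalized phospho-S6 signal.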

[4] = High Content Imaging Cell-Based qHTS for Inhibitors of the mTORC1 Signaling Pathway in MEF (Tsc2-/-, p53-/-) Cells (AID 2666);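 note: percent of cells scored positive for phospho-rpS6 Ser235/236 immunostaining by imaging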
How it was run: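 Inhibition of rpS6 phosphorylation is measured by immunofluorescence imaging in empty-vector Tsc2-/-, p53-/- mouse embryonic fibroblasts after 24 hrs compound exposure at 37 degree Celsius. Results are reported as % positive cells per well.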

[5] = High Content Imaging Cell-Based qHTS for Inhibitors of the mTORC1 Signaling Pathway in MEF Cells (AID 2667);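 note: Tsc2-/- p53-/- MEFs stably re-expressing wild-type Tsc2 exposed 24 h; series mostly up to about 38 µM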
How it was run: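 Fixed-cell imaging of phospho-S6 (Ser235/236, Alexa-488) after 24 hrs of compound treatment at 37 degree Celsius. Signal was normalized to Hoechst, and thresholds from the highest and lowest wells split cells into % active versus % non-active.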

[6] = Cytometry Cell-Based qHTS for Inhibitors of the mTORC1 Signaling Pathway in MEF cells (AID 2668);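 note: Tsc2-/- p53-/- mouse embryonic fibroblasts stably re-expressing wild-type Tsc2; percent cells positive for phospho-rpS6 Ser235/236 relative to propidium iodide stain; series mostly up to about 38 µM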
How it was run: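 Read-out: phospho-rpS6 Ser235/236 immunofluorescence normalized to propidium iodide intensity, scored as % active cells against a rapamycin (7.5 nM) threshold. Cells: Tsc2-/-, p53-/- MEFs stably expressing WT Tsc2, compound-treated 24 hrs at 37 degree Celsius.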

[7] = Validation screen for inhibitors of Lassa infection (AID 463096; calls by dose curve)
[8] = Validation screen for small molecules that induce DNA re-replication in MCF 10A normal breast cells (AID 463097); note: nearly all actives have a fitted effect of over 60% in size; note: potency is the fitted concentration of half-maximal effect
How it was run: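 250 MCF 10A cells/well; compound pin-transferred; 48 hr, 37 C, 5% CO2; Hoechst 40 min; imaged 405/500-530 nm. Hits = more high-intensity nuclei.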

[9] = target: Ubiquitin carboxyl-terminal hydrolase 2 (Homo sapiens) (UniProt O75604); assay: qHTS Validation Assay for Inhibitors of Ubiquitin-specific Protease USP2a Using CHOP2 as the Reporter (AID 463106)
Sequence of Ubiquitin carboxyl-terminal hydrolase 2 (Homo sapiens) (O75604 whole entry, looked up): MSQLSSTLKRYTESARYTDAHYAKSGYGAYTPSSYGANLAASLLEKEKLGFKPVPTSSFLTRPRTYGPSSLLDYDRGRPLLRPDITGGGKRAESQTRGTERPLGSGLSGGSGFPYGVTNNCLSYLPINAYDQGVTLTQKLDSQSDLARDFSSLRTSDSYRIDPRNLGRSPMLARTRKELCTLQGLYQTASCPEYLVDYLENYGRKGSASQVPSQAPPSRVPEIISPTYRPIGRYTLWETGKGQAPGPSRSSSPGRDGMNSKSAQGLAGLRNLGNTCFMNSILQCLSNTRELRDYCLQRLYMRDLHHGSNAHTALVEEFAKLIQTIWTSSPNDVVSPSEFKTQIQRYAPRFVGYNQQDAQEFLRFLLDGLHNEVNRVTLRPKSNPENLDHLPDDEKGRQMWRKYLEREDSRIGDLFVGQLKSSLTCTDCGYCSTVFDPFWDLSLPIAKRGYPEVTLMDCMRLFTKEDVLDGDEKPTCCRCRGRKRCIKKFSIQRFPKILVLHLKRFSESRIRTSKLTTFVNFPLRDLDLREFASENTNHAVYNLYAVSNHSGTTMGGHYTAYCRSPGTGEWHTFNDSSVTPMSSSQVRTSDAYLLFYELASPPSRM
How it was run: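 Inhibition is expressed relative to NEM as the full-inhibition control, with concentration-response curves classed by fit quality, magnitude and activity. Enzyme (USP2 core, 10nM) meets 25nM Ub-CHOP2 after compound preincubation; readings are taken at 60min.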

[10] = target: DNA polymerase III PolC-type (Bacillus subtilis (strain 168)) (UniProt P13267); assay: qHTS Validation Assay for the Inhibitors of DNA Replication in Gram-Positive Bacteria (AID 485295); note: potency is the fitted concentration of half-maximal effect
Sequence of DNA polymerase III PolC-type (Bacillus subtilis (strain 168)) (P13267 whole entry, looked up): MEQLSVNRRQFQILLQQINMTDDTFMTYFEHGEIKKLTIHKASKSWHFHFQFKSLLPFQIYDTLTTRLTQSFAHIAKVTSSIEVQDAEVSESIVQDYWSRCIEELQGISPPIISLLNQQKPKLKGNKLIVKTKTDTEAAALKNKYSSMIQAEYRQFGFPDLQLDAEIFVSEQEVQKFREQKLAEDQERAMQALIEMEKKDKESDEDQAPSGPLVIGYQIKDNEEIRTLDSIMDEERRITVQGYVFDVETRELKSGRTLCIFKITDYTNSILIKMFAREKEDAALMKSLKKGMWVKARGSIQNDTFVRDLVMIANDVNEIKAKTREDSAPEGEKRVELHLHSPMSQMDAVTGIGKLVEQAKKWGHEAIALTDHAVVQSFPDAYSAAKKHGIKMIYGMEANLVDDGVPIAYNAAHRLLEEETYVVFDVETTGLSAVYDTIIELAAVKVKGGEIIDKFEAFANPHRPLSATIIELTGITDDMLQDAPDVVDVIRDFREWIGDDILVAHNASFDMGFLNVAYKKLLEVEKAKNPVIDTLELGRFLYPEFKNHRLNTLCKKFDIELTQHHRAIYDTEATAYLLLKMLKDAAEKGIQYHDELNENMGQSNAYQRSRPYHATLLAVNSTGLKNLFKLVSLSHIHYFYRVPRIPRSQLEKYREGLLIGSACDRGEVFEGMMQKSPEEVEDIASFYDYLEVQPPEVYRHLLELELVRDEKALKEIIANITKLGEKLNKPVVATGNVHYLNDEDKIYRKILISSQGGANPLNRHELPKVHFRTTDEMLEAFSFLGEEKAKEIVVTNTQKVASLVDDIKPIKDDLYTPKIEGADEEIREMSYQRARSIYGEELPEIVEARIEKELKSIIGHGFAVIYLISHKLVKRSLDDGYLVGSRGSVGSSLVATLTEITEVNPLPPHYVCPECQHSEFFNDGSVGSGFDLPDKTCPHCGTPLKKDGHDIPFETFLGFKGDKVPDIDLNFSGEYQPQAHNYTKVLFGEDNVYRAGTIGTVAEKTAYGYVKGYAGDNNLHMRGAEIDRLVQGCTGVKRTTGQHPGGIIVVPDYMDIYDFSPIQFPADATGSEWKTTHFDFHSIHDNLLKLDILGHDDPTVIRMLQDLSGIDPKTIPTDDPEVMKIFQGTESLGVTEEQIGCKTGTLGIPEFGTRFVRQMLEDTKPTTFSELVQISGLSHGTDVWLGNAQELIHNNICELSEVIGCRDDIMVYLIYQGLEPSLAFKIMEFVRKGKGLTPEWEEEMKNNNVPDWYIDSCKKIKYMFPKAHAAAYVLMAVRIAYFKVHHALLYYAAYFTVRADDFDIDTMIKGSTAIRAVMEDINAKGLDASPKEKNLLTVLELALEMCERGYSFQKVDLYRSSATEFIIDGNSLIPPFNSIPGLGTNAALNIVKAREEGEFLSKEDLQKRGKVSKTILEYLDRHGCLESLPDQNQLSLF
How it was run: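 PicoGreen fluorescence (ex 480–485/em 535–540 nm) reports dsDNA synthesized on ssM13Gori template with dNTPs/NTPs. Enzyme: holoenzyme rebuilt from purified PolC, beta subunit, SSB and primase. Compound preincubated before substrate addition; RT throughout.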

[11] = target: Beta-2 adrenergic receptor (Homo sapiens) (UniProt P07550); assay: qHTS validation assay of beta-arrestin-biased ligands of beta2-adrenergic receptor (AID 485366)
Sequence of Beta-2 adrenergic receptor (Homo sapiens) (P07550 whole entry, looked up): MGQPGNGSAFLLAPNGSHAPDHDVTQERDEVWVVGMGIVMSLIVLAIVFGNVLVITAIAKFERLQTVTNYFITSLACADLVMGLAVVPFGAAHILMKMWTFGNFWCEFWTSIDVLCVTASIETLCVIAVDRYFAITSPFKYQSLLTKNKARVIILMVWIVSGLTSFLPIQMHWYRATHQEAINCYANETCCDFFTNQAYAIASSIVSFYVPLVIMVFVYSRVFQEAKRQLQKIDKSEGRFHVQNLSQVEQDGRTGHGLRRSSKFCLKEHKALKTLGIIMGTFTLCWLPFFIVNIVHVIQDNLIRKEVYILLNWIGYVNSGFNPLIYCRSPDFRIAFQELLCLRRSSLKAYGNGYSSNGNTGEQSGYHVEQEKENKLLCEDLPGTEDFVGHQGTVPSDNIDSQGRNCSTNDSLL
How it was run: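 Compound series up to 46 microM applied to beta2-AR/beta-arrestin Tango cells, 18 hr, 37 degrees C, 5% CO2. Read-out: tTA-driven luciferase luminescence, converted to %Activity; concentration-response curves assigned curve classes.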

[12] = Quantitative high throughput screen for delayed death inhibitors of the malarial parasite plastid, 96 hour incubation (AID 488745); note: nearly all actives have a fitted effect of over 70% in size; note: potency is the fitted concentration of half-maximal effect
How it was run: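 Two-generation (96 h) exposure of luciferase-reporter P. falciparum in erythrocytes, 2% hematocrit, 0.1% parasitemia final, 37 C, 5% CO2, RPMI 1640 with 0.5% Albumax. Growth inhibition scored by reduced luminescence.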

[13] = Quantitative high throughput screen for delayed death inhibitors of the malarial parasite plastid, 48 hour incubation (AID 488752); note: nearly all actives have a fitted effect of over 65% in size; note: potency is the fitted concentration of half-maximal effect
How it was run: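 Cultures: infected erythrocytes at final 2% hematocrit and 0.1% parasitemia in Albumax-supplemented RPMI. Parasites express integrated firefly luciferase. Incubation with compound lasts 48 h before luminescent detection of remaining reporter activity.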

[14] = target: Tumor susceptibility gene 101 protein (Homo sapiens) (UniProt Q99816); assay: qHTS Validation Assay for Iinhibitors of HIV-1 Budding by Blocking the Interaction of PTAP/TSG101 (AID 485342; calls by dose curve)
Sequence of Tumor susceptibility gene 101 protein (Homo sapiens) (Q99816 whole entry, looked up, the tested form may be a part): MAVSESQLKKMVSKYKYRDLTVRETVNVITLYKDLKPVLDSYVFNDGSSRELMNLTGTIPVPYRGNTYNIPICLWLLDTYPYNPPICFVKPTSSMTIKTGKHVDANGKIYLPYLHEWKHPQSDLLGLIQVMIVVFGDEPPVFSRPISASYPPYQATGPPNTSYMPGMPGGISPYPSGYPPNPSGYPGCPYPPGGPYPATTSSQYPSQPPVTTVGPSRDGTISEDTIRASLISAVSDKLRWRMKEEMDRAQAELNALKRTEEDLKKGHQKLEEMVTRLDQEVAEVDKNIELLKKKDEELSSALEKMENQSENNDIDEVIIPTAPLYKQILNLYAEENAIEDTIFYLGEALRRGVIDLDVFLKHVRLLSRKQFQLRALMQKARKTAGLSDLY
How it was run: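 FP read-out: FITC-PTAP peptide, 50 nM final, binding Tsg101 binding domain, 10 uM final; 20 min r.t.; 10 mM HEPES pH 7.5, 0.15 M NaCl, 0.01% Tween 20, 3 mM EDTA, 0.1 mM TCEP.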

[15] = target: ATP-dependent 6-phosphofructokinase (Trypanosoma brucei brucei) (UniProt O15648); assay: qHTS Validation Assay to Find Inhibitors of T. brucei phosphofructokinase (AID 485368); note: potency is the fitted concentration of half-maximal effect
Sequence of ATP-dependent 6-phosphofructokinase (Trypanosoma brucei brucei) (O15648 whole entry, looked up): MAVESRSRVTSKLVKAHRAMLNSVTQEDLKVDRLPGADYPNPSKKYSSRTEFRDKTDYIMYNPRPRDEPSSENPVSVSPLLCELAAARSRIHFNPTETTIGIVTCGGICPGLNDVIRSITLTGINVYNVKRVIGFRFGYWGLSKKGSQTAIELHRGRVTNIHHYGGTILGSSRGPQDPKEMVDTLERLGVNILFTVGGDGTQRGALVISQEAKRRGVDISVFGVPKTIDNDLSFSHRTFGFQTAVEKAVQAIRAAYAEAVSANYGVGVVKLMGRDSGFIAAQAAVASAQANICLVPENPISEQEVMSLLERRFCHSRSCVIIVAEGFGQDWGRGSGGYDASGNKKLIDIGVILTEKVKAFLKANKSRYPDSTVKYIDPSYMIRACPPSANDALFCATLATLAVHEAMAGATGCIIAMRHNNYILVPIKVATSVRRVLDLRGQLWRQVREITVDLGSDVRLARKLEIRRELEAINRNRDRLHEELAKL
How it was run: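 qHTS format, up to 57 uM. PFK 1.25 nM; F6P 0.5 mM; ATP 0.1 mM; 5 mM MgCl2, 0.01% Tween20, 0.1% BSA; 0.1 M TEA pH 8.0; 45 min RT; ADP-Glo readout; no-enzyme control = full inhibition.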

[16] = qHTS Validation Assay to Find Inhibitors of Chronic Active B-Cell Receptor Signaling (AID 485345; active = well fitted curve in the direction sought with a large enough effect in the main read-out, with a control signal flat, not every such curve was filed as active; note: potency is the fitted concentration of half-maximal effect)
How it was run: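 TMD8 ABC-DLBCL cells with dox-inducible green luciferase–IκBα fusion and red native luciferase; compounds 46 uM–3 nM, 4 h at 37C with doxycycline in 0.5% FBS IMDM. Green/red ratio normalized to basal and 10 uM MG-132.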

SMILES	outcome [1]	Potency [2]	Potency [3]	Potency [4]	Potency [5]	Potency [6]	Potency [7]	Potency [8]	Potency [9]	Potency [10]	outcome [11]	Potency [12]	Potency [13]	outcome [14]	Potency [15]	Potency [16]
C[N+]1(C)CCN(c2ccccc2)CC1	inactive	inactive	inactive	inactive	inactive	inactive	inactive	inactive	inactive	inactive	inactive	inactive	inactive	–	–	–
NCC(CP(=O)(O)O)c1ccc(Cl)cc1 (centres undefined)	inactive	inactive	inactive	inactive	inactive	inactive	inactive	inactive	–	inactive	–	inactive	inactive	inactive	inactive	–
CC(C)(C)c1o[nH]c(=O)c1CC(N)C(=O)O (centres undefined)	inactive	inactive	inactive	inactive	inactive	inactive	inactive	inactive	inactive	inactive	inactive	inactive	inactive	inactive	inactive	inactive
C=CCN1CCC23c4c5ccc(O)c4O[C@H]2C(=O)CC[C@@]3(O)C1C5 (some centres undefined)	inactive	inactive	inactive	inactive	inactive	inactive	inactive	inactive	inactive	inactive	–	inactive	inactive	–	inactive	inactive
COc1ccc2c(c1)C13CCCCC1C(C2)N(C)CC3 (centres undefined)	inactive	inactive	inactive	inactive	inactive	inactive	inactive	inactive	inactive	inactive	–	–	inactive	–	–	inactive
COC(=O)N1CCN(C(=O)Cc2ccc(Cl)c(Cl)c2)C(CN2CCCC2)C1 (centres undefined)	inactive	inactive	inactive	inactive	inactive	inactive	inactive	inactive	inactive	inactive	inactive	inactive	–	–	–	inactive
O=C1CC[C@@]2(O)C3Cc4ccc(O)c5c4C2(CCN3CC2CC2)[C@H]1O5 (some centres undefined)	inactive	inactive	inactive	inactive	inactive	inactive	inactive	inactive	–	inactive	inactive	inactive	inactive	inactive	–	inactive
N[C@@H](Cn1oc(=O)[nH]c1=O)C(=O)O	inactive	inactive	inactive	inactive	inactive	inactive	–	inactive	inactive	inactive	inactive	inactive	inactive	–	inactive	inactive
OCc1cnc[nH]1	inactive	inactive	inactive	inactive	inactive	inactive	inactive	inactive	–	inactive	inactive	–	–	–	–	inactive
OC1CCCCC1N1CCC(c2ccccc2)CC1 (centres undefined)	inactive	inactive	inactive	inactive	inactive	inactive	–	inactive	–	inactive	–	inactive	inactive	inactive	inactive	inactive
Clc1cc(I)cc(Cl)c1NC1=NCCN1	inactive	inactive	inactive	inactive	inactive	inactive	–	inactive	inactive	inactive	inactive	inactive	inactive	inactive	–	inactive
NC(N)=NOCC[C@H](N)C(=O)O	inactive	inactive	inactive	inactive	inactive	inactive	inactive	inactive	inactive	inactive	inactive	inactive	inactive	–	inactive	inactive
NCCCP(=O)(O)O	inactive	inactive	inactive	inactive	inactive	inactive	inactive	inactive	–	inactive	inactive	inactive	inactive	inactive	inactive	inactive
O=C1C=CC(=O)C=C1	inactive	inactive	inactive	inactive	inactive	inactive	inactive	inactive	inactive	inactive	–	inactive	inactive	inactive	–	inactive
CCCN(CCC)C1CCc2cccc(O)c2C1 (centres undefined)	inactive	inactive	inactive	inactive	inactive	inactive	inactive	inactive	inactive	inactive	inactive	inactive	inactive	–	–	inactive
COc1ccc2c(c1)[C@@]13CCCC[C@H]1[C@@H](C2)NCC3	inactive	inactive	inactive	inactive	inactive	inactive	–	inactive	inactive	inactive	inactive	inactive	–	–	inactive	–
O=C(O)c1cc[c]([Hg][Cl])cc1	inactive	inactive	inactive	inactive	inactive	inactive	inactive	inactive	inactive	4.74 µM (active)	inactive	2.08 µM (active)	4.15 µM (active)	inactive	269 nM (active)	–
C[C@]12Cc3cn4c(nc3C=C1CCC1C2CC[C@@]2(C)[C@H]1CC[C@@]2(O)C#N)nc1ccccc14 (some centres undefined)	inactive	inactive	inactive	inactive	inactive	inactive	inactive	12.6 µM (active)	inactive	inactive	–	–	3.7 µM (active)	–	–	13 µM (active)
